Most compounds without a hit are left out; they make up all but 19% or so of the library.
TDP1 cell CPT: growth inhibition of DT40 Tdp1-/-;hTDP1 cells with camptothecin (screen for TDP1 inhibitors). chicken DT40 Tdp1-/-;hTDP1 cells + 20 nM CPT, ATP luminescence, 48 h. Potency, µM (top dose mostly 46.2 µM), inactives show at the top dose activity change, negative = growth inhibition, usual class: inhibitors. 12% of 420,000 active; also: potency is read from the fitted curve at half-maximal effect; nearly all actives have a fitted effect of over 55% in size
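Chicken DT40 Tdp1-/- cells stably complemented with human TDP1 were seeded at 400 cells/well in medium containing 20 nM camptothecin, exposed to pin-transferred compounds, and grown at 37 °C for at least 48 hr. Viability was read as ATP luminescence.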
ELG1 repair inh: inhibitors of ELG1-dependent DNA repair in HEK293T cells | HEK293T ELG1-luciferase reporter, luminescence, 16 h; DNA damage induced by 5-fluorouridine | Potency, µM (series often up to 46.1 µM), inactives show at the top dose activity change, negative = inhibition, usual class: inhibitors | 2.3% of 330,000 active | AID 504467; also: potency is read from the fitted curve at half-maximal effect; nearly all actives have a fitted effect of over 55% in size
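Reporter activity after DNA damage by 5-fluorouridine is monitored. Compound-treated cells incubate 16 hr at 37 °C, then ONE-Glo is added for 30 min before luminescence reading.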
HT1080 IDH1KD tx: toxicity to HT-1080 IDH1 knockdown cells (counter line). HT-1080 IDH1 knockdown viability, ATP luminescence, 48 h. Potency, µM (titrated, usually from 46.1 µM), without a hit: at the top dose activity, negative = toxicity, actives largely listed as cytotoxic. 2% of 360,000 active. AID 686971;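 also: potency is read from the fitted curve at half-maximal effect; 0% = DMSO wells and -100% = cell-free medium wells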
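In this qHTS, HT-1080 cells depleted of IDH1 are exposed for 48 h at 37 °C to compound titrations. Toxicity is scored from CellTiter-Glo luminescence, with DMSO as full viability and medium alone as none.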
IL1B secr inh: inhibitors of inflammasome signaling (IL-1 beta secretion). 4.7% of 360,000 active. activity change, % at 57.5 µM. THP-1 LPS/ATP IL-1B secretion, AlphaLISA, 16 h; active compounds read low; in the data active = activity change below about -50%; inconclusive = mostly about -30% to -49%
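Secreted IL-1B measured by AlphaLISA bead assay after 16 h compound exposure of THP-1 cells; compounds (final up to 57.5 uM) added 1 h before LPS (250 ng/mL) and ATP (1.25 mM) stimulation; lower signal means less secretion.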
DT40 TDP1 no CPT: qHTS for Inhibitors of human tyrosyl-DNA phosphodiesterase 1 (TDP1): qHTS in cells in absence of CPT; DT40 Tdp1-/- hTDP1 cells, no CPT, ATP luminescence, 48 h; Potency, µM (titrated, usually from 46.2 µM), for inactives: at the highest dose activity change, negative = growth inhibition, hits mostly inhibitors; 15% of 420,000 active; also: potency is read from the fitted curve at half-maximal effect; nearly all actives have a fitted effect of over 55% in size
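DT40 Tdp1-/-;hTDP1 cells, no CPT (DMSO vehicle only), 400 cells/well; compounds pin-transferred; ≥48 hr, 37 °C; CellTiter-Glo 30 min RT dark, luminescence read.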
HT1080NT lethal: kills 2HG-producing HT-1080-NT fibrosarcoma cells | Potency, µM (highest dose often 46.1 µM), for inactives: at the top dose activity, negative = less viability, most hits filed as cytotoxic | HT-1080-NT fibrosarcoma viability, CellTiter-Glo ATP luminescence, 48 h | AID 686970 | 1.6% of 360,000 active;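 also: NT is the 2HG producing partner of a matched IDH1 knockdown line; potency is read from the fitted curve at half-maximal effect; 0% = DMSO-treated cells and -100% = media-only wells without cells; nearly all actives have a fitted effect of over 55% in size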
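Luminescent CellTiter-Glo readout after 48 hours of compound exposure at 37 degrees C defined viability of HT-1080-NT cells. Activity was normalized to DMSO wells and cell-free media wells; concentration-response curves were fitted and assigned curve classes.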
An asterisk follows results filed as active; ? = inconclusive; nt = not tested or not shown; [ ] = another dose, or the depositor's remark. Unless noted, calls follow the shape of the dose curve; as a rule, active = well fitted curve in the direction sought with a large enough effect; inconclusive = small, poorly fitted or top-dose-only effect, or another doubt; inactive = no such curve, though single readings can be large; an effect the other way counts as inactive or inconclusive. Unless noted, % is scaled to controls: 0 for no effect and ±100 for the full control effect.

SMILES	TDP1 cell CPT	ELG1 repair inh	HT1080 IDH1KD tx	IL1B secr inh	DT40 TDP1 no CPT	HT1080NT lethal
CCN(CC)P(=S)(c1c(C)nc2ccccn12)c1c(C)nc2ccccn12	25.9µM*	-13.7%	?	31.7	?	-12.0%
COc1cccc(N2CCN(C(=O)C3CCN(S(=O)(=O)c4ccc5c(c4)oc(=O)n5C)CC3)CC2)c1	16.4µM*	4.6%	8.4%	-3.1	18.4µM*	0.6%
CCN(CC)C(=O)c1ccc2c(c1)C1C=CCC1C(C(=O)O)N2 (centres undefined)	-14.1%	-13.8%	-1.2%	0.0	?	-10.0%
O=c1[nH]cnc2nc(-c3ccc(N(CCCl)CCCl)cc3)[nH]c12	?	nt	0.651µM*	-17.4	?	?
CN1[C@@H]2CC[C@H]1CC(OC1c3ccccc3CCc3ccccc31)C2 (some centres undefined)	8.2µM*	-19.8%	25.9µM*	?	2.59µM*	16.4µM*
O=C(COc1ccccc1[N+](=O)[O-])N1CCN(CCc2ccncc2)CC1	-16.4%	nt	nt	nt	?	nt
COc1cc(-c2ccc(-[n+]3nc(-c4ccccc4)nn3-c3ccc([N+](=O)[O-])cc3)c(OC)c2)ccc1-[n+]1nc(-c2ccccc2)nn1-c1ccc([N+](=O)[O-])cc1	2.66µM*	nt	nt	nt	5.96µM*	nt
CC(C)(C)NC(=S)N1Cc2ccccc2-n2nncc2C1	-16.9%	nt	-1.9%	8.8	-26.4%	-3.0%
COP(=S)(OC)Oc1ccc([N+](=O)[O-])cc1	5.8µM*	nt	nt	nt	2.91µM*	nt
Cn1cnnc1Sc1cc(N2CCNCC2)ccc1[N+](=O)[O-]	0.5%	5.5%	-1.0%	-7.8	6.2%	16.3%
CC(C)C1C(C#N)=C(N)Oc2c1c(=O)oc1ccccc21 (centres undefined)	-18.6%	nt	5.0%	5.3	-14.2%	5.6%
COC(=O)c1ccc(NC(=O)c2cccn(Cc3ccccc3C)c2=O)cc1	-11.6%	nt	nt	nt	10.7%	nt
O=C(NCC(c1ccco1)N1CCCC1)c1cccc(S(=O)(=O)N2CCc3ccccc32)c1 (centres undefined)	18.4µM*	nt	-24.2%	-9.9	9.2µM*	-6.7%
COc1ccc(-n2c(O)c(C=NCCN3CCN(C(C)=O)CC3)c(=O)[nH]c2=S)cc1	10.8%	15.9%	1.6%	34.2	-15.8%	-9.2%
CCCCCn1c(=O)c(C(=O)Nc2ccccn2)c(O)c2ccccc21	3.66µM*	-1.3%	-7.0%	14.6	4.61µM*	-7.9%
CSc1cc(-c2ccccc2)n(Cc2c(Cl)cccc2Cl)c(=O)c1C#N	4.61µM*	?	7.5%	0.0	3.26µM*	15.5%
O=C(NCCc1ccc(Cl)cc1)C(=O)NCC(c1cccs1)S(=O)(=O)c1cccs1 (centres undefined)	?	nt	nt	nt	13µM*	nt
OCCCBr	5.4%[92.5 µM]	nt	nt	nt	-0.3%[92.5 µM]	nt
Cc1ccc(C(C)C)c(OCCn2c(=O)oc3ccccc32)c1	29.1µM*	22.5%	-8.5%	-3.2	?	-3.3%
N#CC1c2ccccc2-n2nncc2CN1C(=O)c1ccccc1F (centres undefined)	-15.5%	nt	23.1%	2.0	-21.7%	22.2%
S=C(NCCc1ccccc1)N1Cc2cc(N3CCCCC3)ccc2-n2nncc2C1	?	nt	-7.3%	?	?	-3.7%
Cc1c(N)cccc1N	-14.0%	?	9.1%	-27.6	-7.7%	16.9%
CCc1ccc(NP(=O)(Oc2ccccc2F)Oc2ccccc2F)cc1	?	?	23.1µM*	-102.0*	?	18.4µM*
Cc1nc2ccccc2c(=O)n1-c1ccncc1	5.1%	10.7%	2.6%	11.9	3.2%	2.0%
CNC(=O)Oc1c(C)[nH]ccc1=O	0.7%	nt	-2.2%	-14.9	-0.1%	-0.7%
SMILES	TDP1 cell CPT	ELG1 repair inh	HT1080 IDH1KD tx	IL1B secr inh	DT40 TDP1 no CPT	HT1080NT lethal
Cc1csc(NC(=O)C2CCCN(S(=O)(=O)c3ccc4c(c3)oc(=O)n4C)C2)n1 (centres undefined)	?	?	0.1%	8.9	?	15.0%
C[C@@H]1O[C@H](C[N+](C)(C)C)C[C@@H]1O	16.3%	nt	nt	nt	-5.3%	nt
CCOC(=O)[C@]12Cc3c(cc(OC)c(OC)c3OC)[C@H]1N(C(C)C)C(=O)c1cc(OC)ccc12	9.2µM*	nt	18.4µM*	-113.3*	7.31µM*	14.6µM*
CCN(CCCl)Cc1ccccc1Br	16.4µM*	nt	4.9%	19.7	?	28.7%
O=C(c1ccc(Cl)cc1)c1cn(Cc2ccccc2)c2cc3c(cc2c1=O)OCCO3	?	nt	nt	nt	23.1µM*	nt
COC(=O)C1=C(c2ccc(C(C)=O)cc2)C[C@@H]2CC[C@H]1N2C(=O)N1CCOCC1	-22.4%	24.6%	0.0%	12.8	?	0.0%
CCN1C[C@]2(COC(=O)c3ccccc3N3C(=O)C[C@H](C)C3=O)CC[C@H](OC)[C@@]34[C@@H]5C[C@H]6[C@H](OC)[C@H]5[C@](O)(C[C@@H]6OC)[C@@](O)([C@@H](OC)[C@@H]23)[C@@H]14	12.0%	nt	nt	nt	-7.4%	nt
OCCCNc1ccccc1	8.9%	nt	nt	nt	-21.5%	nt
FC(F)(F)Oc1ccc(C2NCc3ccccc3-n3cccc32)cc1 (centres undefined)	-25.9%	-7.9%	-1.9%	7.3	?	-0.2%
COc1cccc(NP(=O)(Oc2ccccc2)Oc2ccccc2)c1	5.17µM*	?	?	?	3.66µM*	?
COC(=O)C1=C(c2cccc(OCc3ccccc3)c2)C[C@@H]2CC[C@H]1N2C(=O)NCc1ccc(F)cc1	?	-26.1%	-11.4%	-28.1	?	12.1%
CCCCN1C(=O)/C(=C/C=C/c2ccco2)C(=O)NC1=S	-26.2%	0.6%	12.2%	-9.1	-12.3%	0.4%
